FLuc counter: firefly luciferase modulation, counter-screen for miR-21 project; P08659; purified FLuc, Km substrates, luminescence inhibition; Potency, µM (series often up to 57.5 µM), for the others: at the highest dose activity change, negative = inhibition, actives largely listed as inhibitors; 360,000 tested, 6.9% active;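 further: plate controls were vehicle for no effect and reference inhibitor for full effect; nearly all actives have a fitted effect of over 55% in size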
Target sequence (P08659 whole entry, looked up): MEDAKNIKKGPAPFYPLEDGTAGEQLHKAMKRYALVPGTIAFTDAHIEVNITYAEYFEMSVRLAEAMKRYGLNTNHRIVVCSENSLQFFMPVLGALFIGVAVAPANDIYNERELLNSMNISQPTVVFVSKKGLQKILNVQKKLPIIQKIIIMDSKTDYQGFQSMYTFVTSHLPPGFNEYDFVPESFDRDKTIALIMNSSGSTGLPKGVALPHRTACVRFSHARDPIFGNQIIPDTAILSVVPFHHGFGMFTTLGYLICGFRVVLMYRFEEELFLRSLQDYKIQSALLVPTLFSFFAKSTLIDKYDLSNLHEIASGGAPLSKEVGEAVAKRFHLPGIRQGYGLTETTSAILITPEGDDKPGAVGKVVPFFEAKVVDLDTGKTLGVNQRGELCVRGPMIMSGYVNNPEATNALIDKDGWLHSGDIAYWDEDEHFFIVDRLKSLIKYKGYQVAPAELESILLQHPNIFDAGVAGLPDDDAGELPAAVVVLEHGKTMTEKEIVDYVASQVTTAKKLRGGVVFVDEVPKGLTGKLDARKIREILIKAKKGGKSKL
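Biochemical qHTS of compounds, final roughly 60 µM downward over six points, against 10 nM purified firefly luciferase using Km concentrations of substrates (10 uM D-luciferin, 10 uM ATP) in Tris acetate pH 7.5 buffer; luminescence output.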
NPC1 prom act: NPC1 promoter activation; Huh7 NPC1 promoter luciferase reporter, 24 h; AID 485313; Potency, µM (doses to about 9.22 µM), for inactives: top-dose activation, actives largely listed as activators; 320,000 tested, 2.4% active; further: % of control where 0% means no effect; nearly all actives have a fitted effect of over 60% in size
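Luciferase expression driven by the NPC1 promoter was measured in stably transfected Huh7 cells after a 24 h compound incubation, using a luciferase reagent and a luminescence read.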
ELG1 repair inh: inhibitors of ELG1-dependent DNA repair in HEK293T cells; HEK293T ELG1-luciferase reporter, luminescence, 16 h; DNA damage induced by 5-fluorouridine; Potency, µM (highest dose often 46.1 µM), for the others: at the highest dose activity change, negative = inhibition, actives largely listed as inhibitors; 330,000 tested, 2.3% active; AID 504467; further: on the % scale 0 is the no-effect control and ±100 the full control effect; nearly all actives have a fitted effect of over 55% in size
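Overnight (16 hr) co-exposure of 2,000 cells/well to 5-fluorouridine and compound at 37 °C preceded detection. Luciferase was quantified via ONE-Glo luminescence; loss of signal denotes inhibition.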
Rab9 promoter act: activators of Rab9 promoter. Huh7 Rab9 promoter-luciferase reporter, luminescence, 24 h. Potency, µM (doses to about 9.22 µM), for the others: at the highest dose activation, negative = inhibition, usual class: activators. 320,000 tested, 2.8% active; further: % of control where 0% means no effect; nearly all actives have a fitted effect of over 60% in size
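Rab9 promoter-driven luciferase in stably transfected Huh7 cells; 1500 cells/well rested 2 h, exposed to compound in DMSO for 24 h at 37 °C, 5% CO2. Luminescence read 10 min after adding luciferase reagent at ambient temperature.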
SMN2 splice up: SMN2 splice variant enhancement; 210,000 tested, 2.8% active; Potency, µM (highest dose often 46.1 µM), for inactives: at the highest dose activity change, positive = activation, most hits filed as activators; HEK293 SMN2-luciferase splicing reporter, luminescence, 30-36 h; further: % of control where 0% means no effect; nearly all actives have a fitted effect of over 55% in size
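HEK293 cells carry an SMN2 […]–luciferase reporter in which exon 7 inclusion puts luciferase in frame. Cells were plated 10-12 h before compound addition, then incubated 30-36 h at 37C. ONE-Glo luminescence was read; sodium butyrate at 4.5 mM final served as control.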
ELG1 genotoxic: genotoxicity induction in ELG1-luciferase HEK293T cells. HEK293T ELG1-luciferase reporter, luminescence, 16 h. Potency, µM (series often up to 46 µM), without a hit: at the top dose activity change, positive = activation, hits mostly activators. 330,000 tested, 1.3% active. AID 504466; further: % of control where 0% means no effect; nearly all actives have a fitted effect of over 60% in size
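Genotoxic stress is detected as increased luminescence from luciferase-tagged ELG1 in HEK293T cells, measured with ONE-Glo after a 16 hr treatment at 37 °C.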
* hit, by the source's call; ? = inconclusive; . = no result shown; [ ] = dose if it differs, or a comment. The list is not random: actives were taken first. Their share in the collection is about 9.3%. The call rests on the fitted dose curve; in most records, active means well fitted curve in the direction sought with a large enough effect; inconclusive means small, poorly fitted or top-dose-only effect, or another doubt; inactive means no such curve, though single readings can be large; an effect the other way counts as inactive or inconclusive. Potency means the concentration at half of the fitted maximal effect.

SMILES	FLuc counter	NPC1 prom act	ELG1 repair inh	Rab9 promoter act	SMN2 splice up	ELG1 genotoxic
CN(CC1CCOCC1)C(=O)CC1C(=O)NCCN1CC(c1ccccc1)c1ccccc1 (configuration not stated)	-0.7%	2.1%	0.0%	0.5%	.	6.7%
O=C1N=C(N2CCCCC2)S/C1=C/C1=Cc2ccccc2OC1	2.39µM*	11.7%	?	19.9%	8.7%	?
Nc1ncnc2c1ncn2[C@H]1O[C@@H](CSCC[C@@H](N)C(=O)O)[C@H](O)[C@@H]1O	.	.	.	.	-2.1%	.
CC1=C(C(=O)Nc2cc(Cl)ccc2C)C(c2cccs2)n2ncnc2N1 (configuration not stated)	-2.8%	.	.	.	.	.
Cc1cc(C)n2c(Br)c(CSc3nc4ccccc4s3)nc2n1	?	?	?	?	11.2µM*	?
C=CCn1c(=N)c(S(=O)(=O)c2ccc(C)c(C)c2)cc2c(=O)n3ccccc3nc21	1.0%	-0.5%	10.4%	-3.8%	.	1.6%
COc1ccc(N/C=C/C(=O)c2sc(-c3ccccc3)nc2C)cc1	6.75µM*	-2.2%	-18.3%	-2.3%	-13.5%	-5.7%
Cc1ccc(NC(=O)c2cccc(Cl)c2)nc1	?	25.3%	?	7.1%	5.3%	25.7%
Cc1onc(-c2ccccc2)c1C(=O)OCC(=O)Nc1ccc(Cl)cc1	.	3.1%	?	-9.3%	.	-7.1%
CCC(=O)Nc1cccc(C(=O)OC)c1	0.9%	-2.0%	1.3%	-2.5%	.	0.0%
CCN(C(=O)Nc1cn(CC(C)C)c(=O)c2ccccc12)c1cc(C)ccc1C	2.1%	.	.	.	.	.
CCOC(=O)c1sc(Nc2nc(OC)cc(OC)n2)nc1C	-8.6%	-5.1%	25.9µM*	-4.0%	.	-6.2%
Cc1ccccc1C(=O)N1CCN(c2ccc(N3CCOCC3)nn2)CC1	4.2%	0.1%	16.3%	-1.4%	.	-1.6%
CCc1cc(C(=O)NNC(=S)Nc2ccccc2C)cs1	6.75µM*	3.55µM*	?	2.82µM*	14.1µM*	?
Cc1ccccc1C(=O)c1c[nH]c(C(=O)N2CCN(c3ccccc3F)CC2)c1	-11.1%	-2.4%	23.1µM*	-6.6%	-8.5%	-3.2%
CSc1ccccc1NC(=O)CN(C)C(=O)c1c(C)nn(Cc2ccccc2)c1C	4.1%	-0.2%	2.3%	-1.8%	.	0.7%
CN(C)CCNC(=O)C1CCN(Cc2cc3ccccc3n2Cc2ccccc2)CC1	0.0%	.	.	.	.	.
CSc1ccc(NC(=O)c2cccnc2)cc1C#N	-1.1%	1.2%	?	-0.3%	10.4%	8.5%
CCNC(=O)NC(=O)COC(=O)CCCSc1nc2ccccc2s1	19µM*	-6.8%	-2.0%	-7.6%	0.9%	2.8%
CCC1(CC)NC(=O)N(CC(=O)N2CCN(S(=O)(=O)c3cccc(F)c3)CC2)C1=O	6.5%	-5.2%	-2.1%	10.1%	.	2.5%
CC1CCN(S(=O)(=O)c2ccc3c(c2)CCN3C(=O)Nc2ccc(Br)cc2)CC1	-5.6%	.	.	.	-5.3%	.
O=C(COc1ccc(C(=S)N2CCOCC2)cc1)Nc1ccccc1C(F)(F)F	-0.5%	-5.2%	-3.9%	-7.3%	.	-0.4%
Cc1ccc(C(=O)N/C(=C\c2ccc(-c3cc(Cl)ccc3Cl)o2)C(=O)NCc2cccnc2)cc1	19µM*	?	?	?	8.3%	4.8%
CCn1c(SC(C)C(=O)Nc2ccc(N3CCOCC3)cc2)nnc1C1CC1 (configuration not stated)	-25.7%	5.0%	1.9%	-8.0%	.	0.3%
CC(C)C(OC(=O)c1cccs1)C(=O)NCc1ccco1 (configuration not stated)	0.8%	0.6%	3.1%	-5.0%	17.8%	0.7%
SMILES	FLuc counter	NPC1 prom act	ELG1 repair inh	Rab9 promoter act	SMN2 splice up	ELG1 genotoxic
Cc1ccc(Cl)c2sc(NC(=O)C3=COCCO3)nc12	19µM*	-4.8%	?	4.9%	.	?
CN(C)S(=O)(=O)c1cccc(NC(=O)c2ccc(S(=O)(=O)N3CCCCC3)cc2)c1	5.1%	-0.9%	?	-0.3%	.	-3.0%
O=C(OCc1nc2ccccc2s1)c1ccc(Br)o1	?	-4.7%	?	-0.1%	19.0%	14.0%
Cc1cc(NC(=O)CCC(=O)N(Cc2cccnc2)C(C(=O)NC(C)(C)C)c2ccccc2Cl)no1 (configuration not stated)	-1.4%	-2.0%	5.3%	0.6%	.	-0.3%
Cn1cccc1/C=N/NC(=O)c1cc(-c2cccs2)nc2ccccc12	13.5µM*	-15.8%	?	-9.3%	0.5%	-5.5%
CCOC(=O)C1CCN(C(=O)CCc2nnc3ccc(N4CCN(C)CC4)nn23)CC1	-2.1%	0.2%	1.8%	2.1%	.	0.1%
Cc1ccc(Cl)cc1NC(=O)Cn1c(=O)n(CCC(=O)NCc2ccc3c(c2)OCO3)c(=O)c2sccc21	-7.1%	.	.	.	-9.0%	.
CCc1ccc(C(=O)Cn2ccsc2=N)cc1	1.35µM*	1.58µM*	?	0.708µM*	.	?
CN(C(=O)c1ccc(NC(=O)Cc2ccc(NC(=O)C3CCCN(C(=O)C4CCCC4)C3)cc2)cc1)C1CC1 (configuration not stated)	?	-1.0%	-13.8%	1.9%	.	-1.0%
O=C(NC(=O)c1ccccc1O)c1ccc2c(c1)CCO2	1.2µM*	1.41µM*	?	?	.	?
COc1cccc(/C=C/c2ccc3cccc(O)c3n2)c1	1.51µM*	?	?	17.1%	.	23.1µM*
CCOC(=O)C1CCN(Cc2nnnn2CCc2ccccc2)CC1	?	3.98µM*	?	1.58µM*	.	?
Nc1nc2sc3c(c2c(=O)s1)CCCC3	10.7µM*	29.2%	?	?	?	16.4µM*
Cc1ccc(CN(Cc2cccn2-c2nnc(N3CCCC3=O)s2)C(=O)Nc2ccccc2C(F)(F)F)cc1	-5.8%	.	.	.	4.5%	.
O=C(OCC(=O)c1ccc(Cl)s1)c1ccccn1	7.57µM*	0.1%	?	0.0%	4.9%	-1.1%
COc1ccc(NC(=O)C2CCN(S(=O)(=O)c3c(C)nn(C)c3C)CC2)cc1	-1.3%	-0.5%	11.5%	1.4%	.	0.7%
CCS(=O)(=O)c1ncc(N(Cc2ccccc2)Cc2ccco2)c(C(=O)Nc2ccc(C)c(C)c2)n1	-5.9%	.	.	.	.	.
COC(=O)CSc1nnc(-c2sc3ccccc3c2Cl)o1	5.36µM*	-5.8%	8.5%	3.9%	-10.4%	-2.1%
CN1CCc2c(sc3c2C(=O)NC(c2ccc(OC(=O)c4ccccc4)cc2)N3)C1 (configuration not stated)	?	.	.	.	15.8µM*	.
O=C(Nc1ccc(CSc2ccccc2)cc1)c1ccco1	2.69µM*	2.82µM*	?	3.98µM*	.	7.3µM*
O=c1c2cc(-c3ccccc3)sc2ncn1/N=C/c1ccco1	8.49µM*	?	?	3.55µM*	9.9%	?
COc1cc(OC)cc(-c2nc3cc(C)ccc3o2)c1	10.7µM*	8.4%	?	27.0%	7.08µM*	16.4µM*
CN1C(=O)CSc2ccc(NC(=O)Nc3ccccn3)cc21	3.01µM*	?	?	2.82µM*	?	3.9%
